Test results taken from PubChem BioAssay AID1159580 (chemical genetic matrix, 2015).
About 2,000 (36%) of roughly 5,500 compounds were called active. About 18% were inconclusive and are not listed. No stated cut-off is given here; in the data, active means normalized growth mostly below about 0.91 (no sharp cut-off); inconclusive means no clear call, values can overlap the other calls; inactive means mostly above about 0.92. Some of the results follow.

Experiment: chemical genetic growth profiling, strain panel (AID 1159580);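 further: tested at 20 µM; growth read once vehicle control cultures reached saturation at 30 °C; 1 = growth at the plate median or of vehicle wells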
Settings: S. cerevisiae deletion strains, growth OD

Measured: normalized growth

C[N+](C)(CCCCCC[N+](C)(C)CCCN1C(=O)c2cccc3cccc(c23)C1=O)CCCN1C(=O)c2cccc3cccc(c23)C1=O
inactive: locus YAL040C, strain CLN3, stronger effect = lower value 0.984 | locus YCL061C, strain MRC1 (second series), stronger effect = lower value 1 | locus YDR150W, strain NUM1, stronger effect = lower value 1 | locus YDR363W, strain ESC2, stronger effect = lower value 0.986 | locus YER002W, strain NOP16, stronger effect = lower value 1.01 | locus YGR229C, strain SMI1, stronger effect = lower value 1 | locus YMR307W, strain GAS1, stronger effect = lower value 0.981 | locus YNL128W, strain TEP1, stronger effect = lower value 0.995 | locus YNL153C, strain GIM3, stronger effect = lower value 0.955 | locus YNL175C, strain NOP13, stronger effect = lower value 1.01 | locus YNL197C, strain WHI3, stronger effect = lower value 1.01 | locus YNL224C, strain SQS1, stronger effect = lower value 1 | locus YOR083W, strain WHI5 (second series), stronger effect = lower value 1.01 | locus YPL055C, strain LGE1, stronger effect = lower value 0.963 | locus YPL241C, strain CIN2, stronger effect = lower value 0.99

CC(C)(CCC(C)(C)N1C(=O)c2cccc3cccc(c23)C1=O)N1C(=O)c2cccc3cccc(c23)C1=O
inactive: locus YDL132W, strain cdc53, stronger effect = lower value 0.971 | locus YJR016C, strain ILV3, stronger effect = lower value 0.976 | locus YPR111W, strain DBF20, stronger effect = lower value 0.92
active: locus YAR019C, strain CDC15, stronger effect = lower value 0.0987 | locus YBL105C, strain PKC1, stronger effect = lower value 0.0855 | locus YBR135W, strain CKS1, stronger effect = lower value 0.0899 | locus YBR136W, strain MEC1, stronger effect = lower value 0.107 | locus YBR160W, strain CDC28, stronger effect = lower value 0.0904 | locus YDL017W, strain CDC7, stronger effect = lower value 0.0866 | locus YDL028C, strain MPS1, stronger effect = lower value 0.0947 | locus YDL101C, strain DUN1, stronger effect = lower value 0.628 | locus YDL108W, strain KIN28, stronger effect = lower value 0.13 | locus YDL214C, strain PRR2, stronger effect = lower value 0.0867 | locus YDR052C, strain DBF4, stronger effect = lower value 0.308 | locus YDR054C, strain cdc34, stronger effect = lower value 0.227 | locus YDR226W, strain ADK1, stronger effect = lower value 0.509 | locus YDR477W, strain SNF1, stronger effect = lower value 0.0979 | locus YER123W, strain YCK3, stronger effect = lower value 0.103 | locus YER133W, strain GLC7, stronger effect = lower value 0.0935 | locus YFL029C, strain CAK1, stronger effect = lower value 0.0982 | locus YFR003C, strain YPI1, stronger effect = lower value 0.0904 | locus YFR019W, strain FAB1, stronger effect = lower value 0.0894 | locus YGR040W, strain KSS1, stronger effect = lower value 0.1 | locus YGR052W, strain FMP48, stronger effect = lower value 0.133 | locus YGR092W, strain DBF2, stronger effect = lower value 0.098 | locus YHR030C, strain SLT2, stronger effect = lower value 0.0982 | locus YHR079C, strain IRE1, stronger effect = lower value 0.116 | locus YHR082C, strain KSP1, stronger effect = lower value 0.129 | locus YHR205W, strain SCH9, stronger effect = lower value 0.213 | locus YIL147C, strain SLN1, stronger effect = lower value 0.0853 | locus YJL095W, strain BCK1, stronger effect = lower value 0.128 | locus YJL128C, strain PBS2, stronger effect = lower value 0.472 | locus YJL157C, strain FAR1, stronger effect = lower value 0.0837 | locus YJR066W, strain TOR1 (second series), stronger effect = lower value 0.12 | locus YJR066W, strain TOR1, stronger effect = lower value 0.123 | locus YKL048C, strain ELM1, stronger effect = lower value 0.104 | locus YKL067W, strain YNK1, stronger effect = lower value 0.0909 | locus YKL101W, strain HSL1, stronger effect = lower value 0.099 | locus YKL193C, strain SDS22, stronger effect = lower value 0.0977 | locus YKL203C, strain TOR2, stronger effect = lower value 0.116 | locus YLR113W, strain HOG1, stronger effect = lower value 0.166 | locus YLR133W, strain CKI1, stronger effect = lower value 0.0889 | locus YLR403W, strain SFP1, stronger effect = lower value 0.0154 | locus YML070W, strain DAK1, stronger effect = lower value 0.0999 | locus YMR001C, strain CDC5, stronger effect = lower value 0.0878 | locus YMR205C, strain PFK2 (second series), stronger effect = lower value 0.0998 | locus YMR277W, strain FCP1, stronger effect = lower value 0.104 | locus YNL006W, strain LST8, stronger effect = lower value 0.0921 | locus YNL020C, strain ARK1, stronger effect = lower value 0.0878 | locus YNL161W, strain CBK1, stronger effect = lower value 0.0843 | locus YNL183C, strain NPR1, stronger effect = lower value 0.13 | locus YNL207W, strain RIO2, stronger effect = lower value 0.508 | locus YNL222W, strain SSU72, stronger effect = lower value 0.095 | locus YNL307C, strain MCK1 (second series), stronger effect = lower value 0.0953 | locus YOL078W, strain AVO1, stronger effect = lower value 0.093 | locus YOL136C, strain PFK27, stronger effect = lower value 0.0923 | locus YOR061W, strain CKA2, stronger effect = lower value 0.1 | locus YOR119C, strain RIO1, stronger effect = lower value 0.118 | locus YOR231W, strain MKK1, stronger effect = lower value 0.13 | locus YOR329C, strain SCD5, stronger effect = lower value 0.0829 | locus YPL031C, strain PHO85, stronger effect = lower value 0.0976 | locus YPL153C, strain RAD53, stronger effect = lower value 0.101 | locus YPL204W, strain HRR25, stronger effect = lower value 0.0987 | locus YPL209C, strain IPL1, stronger effect = lower value 0.0859 | locus YPL256C, strain CLN2, stronger effect = lower value 0.134 | locus YPR025C, strain CCL1, stronger effect = lower value 0.0843 | strain NNK1, stronger effect = lower value 0.0956 | strain TSCII, stronger effect = lower value 0.0989
